The structures appear in SMILES notation. Values joined by “and” are separate entries in the source; they are usually repeats but may differ in a detail not shown here. Identical values can stand only once. Out of some 16,000 compounds screened, about 4,000 (25%) were called active. Not shown: some 26% with an inconclusive outcome. Calls come from the whole dose curve; as a rule, active = well fitted curve in the direction sought with a large enough effect; inconclusive = small, poorly fitted or top-dose-only effect, or effect the other way; inactive = no such curve, though single readings can be large or run the other way. The list is a sample of the results.
% is set by controls: 0 for no effect and ±100 for the full control effect.

Sequence of Cytochrome P450 2C9 (Homo sapiens) (P11712 whole entry, looked up): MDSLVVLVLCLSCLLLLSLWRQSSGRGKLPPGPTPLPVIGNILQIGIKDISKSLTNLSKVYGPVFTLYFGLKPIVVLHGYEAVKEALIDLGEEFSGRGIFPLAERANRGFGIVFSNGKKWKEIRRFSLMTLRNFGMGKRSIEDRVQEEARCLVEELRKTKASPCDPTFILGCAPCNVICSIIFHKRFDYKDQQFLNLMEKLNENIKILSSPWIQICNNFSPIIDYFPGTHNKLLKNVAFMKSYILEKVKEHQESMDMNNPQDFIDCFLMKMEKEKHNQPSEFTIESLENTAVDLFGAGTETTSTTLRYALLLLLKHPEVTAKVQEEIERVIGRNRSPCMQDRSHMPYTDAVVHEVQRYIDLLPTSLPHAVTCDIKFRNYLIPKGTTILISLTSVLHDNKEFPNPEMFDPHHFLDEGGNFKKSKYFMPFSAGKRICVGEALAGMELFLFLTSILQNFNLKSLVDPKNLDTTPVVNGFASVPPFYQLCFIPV

This test has as its target Cytochrome P450 2C9 (Homo sapiens) (UniProt P11712). Put plainly: Cytochrome panel assay with activity outcomes. The following applies: recombinant CYP, pro-luciferin dealkylation, luminescence, p450-cyp2c9; series mostly up to 57.1 µM; activity, negative = inhibition: at the top concentration.
In the case of `Cc1cc(C)n2nc(SCC(=O)N/N=C/c3ccccc3F)nc2n1`, the “activity, negative = inhibition” value is -19.2% (inactive). The same measure, in the same setting: the value for `N[C@H](C(=O)O)c1ccc(O)c(C(=O)O)c1` was 7.54% (inactive). The same measure, in the same setting: to `CCn1c(=O)c2c(O)cc(=O)oc2c2ccccc21` belongs -2.96% (inactive).

Take `COC(=O)[C@@]1(Cc2ccccc2)[C@H]2c3cc(C(=O)N4CCCC4)n(Cc4ccccn4)c3C[C@H]2CN1C(=O)c1ccccc1`: the AC50 was 0.2 µM (active). The same measure, in the same setting: the value for `O=C(O)c1cc(S(=O)(=O)N2CCCCC2)ccc1F` was “inactive”. On to `Cc1nn(C)cc1C(C(=O)NC1CCCCC1)N(C(=O)Cc1cccs1)c1ccc(C(C)C)cc1` (stereo not given), for which the AC50 is 25.1 µM (active).

Regarding `O=C(c1cc(C(F)(F)F)cc(C(F)(F)F)c1)N1CCC2(CC1)CN(c1ccccn1)C2`, the “activity, negative = inhibition” value was -21.7% (inactive). Same read-out and setting: to `Cn1nnnc1SCc1ccccc1[N+](=O)[O-]` belongs -16.4% (inactive).

Take `CC1(C)CC(NCc2ccc3c(c2)OCO3)CCO1` (stereo not given): the “activity, negative = inhibition” value is 5.26% (inactive). In the case of `CCN(CC)CCOC(=O)c1c(C)n(C)c2ccc(OC)cc12`, the “activity, negative = inhibition” value was 5.37% (inactive). Still for that read-out and setting: the value for `CS(=O)(=O)N1CCC2(CCN(Cc3nccs3)CC2)CC1` was -16.9% (inactive); that for `O=C(CCN1C(=O)c2ccccc2C1=O)Oc1ccc2ccccc2c1` was -2.31% (inactive). The same measure, in the same setting: to `CNc1nc(-c2ccccc2OC)nc2ccccc12` belongs 7.89% [at 2.29 µM] (inactive). With `O=c1[nH]c2[nH]c(=S)[nH]c(=S)c2[nH]1`, the half-maximal activity concentration (AC50) was 1.26 µM (active). `Cc1cc2cc(C=O)c(Cl)nc2cc1C`: the “activity, negative = inhibition” value was -8.44% (inactive). Still for that read-out and setting: the value for `CC(=O)NCCNc1ncncc1-c1ccccc1CN(C)C` was 4.96% [at 2.29 µM] (inactive).

Take `CCCC[C@]1(C2CCCC2)Cc2cc(OCC(=O)O)c(Cl)c(Cl)c2C1=O`: the AC50 is 2.51 µM (active). With `Fc1ccc(SCCc2ccncc2)cc1`, the concentration at half-maximal activity (AC50) was 2 µM (active).

Take `C=C1C=C(Br)C2(OCCCO2)[C@H]2OC12` (stereo not given in full): the activity, negative = inhibition is 13.6% [at 11.4 µM] (inactive). In the case of `COc1ccc(C(=O)Nc2ccc(OCC(F)(F)C(F)F)c(C(F)(F)F)c2)cc1OC`, the AC50 was 7.94 µM (active). With `COc1ccccc1CN1CCC2(CC1)CCN(S(=O)(=O)c1ccccc1)CC2`, the “activity, negative = inhibition” value was 8.41% (inactive). As to `N#CC(c1ccccn1)(c1ncc(C(F)(F)F)cc1Cl)N1CCOCC1` (stereo not given), the “activity, negative = inhibition” value was -15.8% (inactive). The same measure, in the same setting: to `CC(C)(C)N1C(=O)[C@H]2[C@@H]3[C@H](O)[C@H](O)CC(=O)[C@H]3CC[C@H]2C1=O` belongs 6.8% [at 11.4 µM] (inactive) and 2.7% [at 11.4 µM] (inactive); to `C=CC[C@@H]1C=C[C@H](O/N=C(\C)CCN2CCCc3nc(C)c(C)cc32)[C@H](CO)O1`, 3.93% [at 11.4 µM] (inactive). As to `COc1ccc(C2(C(=O)N3CCOCC3)CCCC2)cc1`, the “activity, negative = inhibition” value is -17.7% (inactive).

With `O=S(=O)(c1ccccc1)c1cnc(-c2cccnc2)nc1-c1ccc(Cl)cc1Cl`, the AC50 is 10 µM (active). For `CC(C)=NO[C@@H](C)c1cc(-c2c(C)cc(C)cc2C)no1`, the activity, negative = inhibition is -0.976% [at 11.4 µM] (inactive). For the compound `CCn1c2ccccc2c2nnc(NCCCO)nc21`, the activity, negative = inhibition is 5.48% [at 11.4 µM] (inactive). On the same count and under the same terms, to `C(=N/Nc1nnc2c(n1)[nH]c1ccccc12)/c1cccnc1` belongs -16.8% [at 11.4 µM] (inactive).

As for `Cc1ccc(OCC(=O)Nn2cnc3ccccc32)cc1`, the “activity, negative = inhibition” value was -22.6% (inactive). Turning to `c1ccc2c(NC3CCNCC3)nc(-c3ccoc3)nc2c1`, the activity, negative = inhibition is -0.161% [at 2.29 µM] (inactive). The same measure, in the same setting: the value for `CC(=O)Nc1ccc(N2C(=O)CC(c3ccccc3)CC2=O)cc1` was -18% (inactive).

Take `O=c1c(-c2ccccc2)nc2cnc(N3CCNCC3)nc2n1-c1ccccc1`: the “activity, negative = inhibition” value was -22% (inactive). Consider `CCN1C(=O)[C@H]2[C@H]3[C@H](O)[C@H](O)C/C(=N/OC[C@@H](C)[C@H](OCc4ccccc4)C(C)C)[C@@H]3CC[C@@H]2C1=O`, for which the activity, negative = inhibition was 19.1% [at 11.4 µM] (inactive). Regarding `CC1=C/C(=N/O)C([C@H]2C=C(C)CC(C)(C)[C@@H]2O)C(C)(C)C1` (stereo not given in full), the half-maximal activity concentration (AC50) is 2.51 µM (active).

In the case of `COc1ccc(-c2cc(C(F)(F)F)nc(NCc3cccnc3)n2)cc1`, the concentration at half-maximal activity (AC50) was 5.62 µM (active).

As to `COc1cc(/C=C2\SC(=S)N(Nc3ccccc3)C2=O)cc(OC)c1OC`, the AC50 was 6.31 µM (active). In the case of `O=C(NCCCN1CCOCC1)c1cc2c(s1)CSC2`, the “activity, negative = inhibition” value is -20.3% (inactive). In the case of `CC(C)Oc1ccc(CNC(=O)CC(c2ccccc2)c2cc(Cl)ccc2O)cc1` (stereo not given), the half-maximal activity concentration (AC50) is 2.24 µM (active). Take `O=[N+]([O-])c1ccc(S(=O)(=O)Cc2ccccc2)c2nonc12`: the AC50 was 0.316 µM (active). Take `COc1ccc(CNC(=O)Cc2csc(Nc3nc(=S)[nH]c4ccccc34)n2)cc1`: the AC50 is 0.224 µM (active).

Turning to `Cc1cc(C2C(C#N)=C(N)OC3=C2C(=O)CC(C)(C)C3)c(C)s1` (stereo not given), the AC50 is 7.08 µM (active). Consider `COc1ccc(S(N)(=O)=O)cc1C(=O)NCCCN1CCN(c2ccc(C)cc2)CC1`, for which the “activity, negative = inhibition” value is -17.8% (inactive). On to `CC(C)c1ccc(N2C(=O)CC(Sc3nc4ccccc4o3)C2=O)cc1` (stereo not given), for which the concentration at half-maximal activity (AC50) was 2.24 µM (active). With `COc1cc(OC)cc(C(=O)NC(=S)NCCc2ccccc2)c1`, the AC50 is 2.82 µM (active).

The values above are taken from PubChem BioAssay AID1851 (National Center for Advancing Translational Sciences (NCATS), 2009).
